Hit rate of the full screen: of about 5,500 compounds, about 2,000 (36%) were called active. Roughly 18% stayed inconclusive and do not appear here. No stated cut-off is given here; in the data, active means normalized growth mostly below about 0.91 (no sharp cut-off); inconclusive means no clear call, values can overlap the other calls; inactive means mostly above about 0.92. The list shows a part of the results.
Experiment: chemical genetic growth profiling, strain panel (AID 1159580);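 further: tested at 20 µM; growth read once vehicle control cultures reached saturation at 30 °C; 1 = growth at the plate median or of vehicle wells; lower values mean less growth of the strain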
Settings: S. cerevisiae deletion strains, growth OD

Measured: normalized growth

COc1ccc(CNC(=O)/C=C/c2ccc3[nH]cc(CCN(C)C)c3c2)cc1
inactive: locus YAL040C, strain CLN3, hits give low values 1.1 | locus YCL061C, strain MRC1 (second series), hits give low values 0.991 | locus YER002W, strain NOP16, hits give low values 0.997 | locus YGR078C, strain PAC10, hits give low values 0.987 | locus YMR263W, strain SAP30, hits give low values 0.98 | locus YNL153C, strain GIM3, hits give low values 0.985 | locus YNL175C, strain NOP13, hits give low values 1.01 | locus YNL197C, strain WHI3, hits give low values 1 | locus YNL224C, strain SQS1, hits give low values 0.986 | locus YOR083W, strain WHI5 (second series), hits give low values 1.01

COC(=O)CC1C(C)(C(=O)c2ccoc2)CC2OCC34C(CC(=O)OC)C5(C)CC36OC3(C)OC1(C(OC(C)=O)C6(OC(C)=O)C5OC(=O)C(C)C)C24O3 (configuration not stated)
inactive: locus YAL021C, strain ccr4, hits give low values 0.995 | locus YAL026C, strain drs2, hits give low values 0.967 | locus YAL030W, strain snc1, hits give low values 0.975 | locus YBL061C, strain skt5, hits give low values 0.978 | locus YBR009C, strain hhf1, hits give low values 0.949 | locus YBR023C, strain chs3, hits give low values 0.987 | locus YBR171W, strain sec66, hits give low values 0.981 | locus YBR231C, strain swc5, hits give low values 0.993 | locus YBR279W, strain paf1, hits give low values 0.996 | locus YCL011C, strain gbp2, hits give low values 0.972 | locus YCL016C, strain dcc1, hits give low values 0.99 | locus YCL061C, strain MRC1, hits give low values 0.995 | locus YCL069W, strain vba3, hits give low values 0.979 | locus YCR088W, strain abp1, hits give low values 0.983 | locus YDL005C, strain med2, hits give low values 0.97 | locus YDL040C, strain nat1, hits give low values 0.986 | locus YDR001C, strain nth1, hits give low values 0.986 | locus YDR069C, strain doa4, hits give low values 0.99 | locus YDR137W, strain rgp1, hits give low values 0.975 | locus YDR159W, strain sac3, hits give low values 0.968 | locus YDR195W, strain ref2 0.944 | locus YDR297W, strain sur2, hits give low values 0.978 | locus YDR334W, strain swr1, hits give low values 0.969 | locus YDR335W, strain msn5, hits give low values 0.987 | locus YDR392W, strain spt3, hits give low values 0.911 | locus YEL003W, strain gim4, hits give low values 0.971 | locus YEL037C, strain rad23, hits give low values 0.967 | locus YEL061C, strain CIN8 (second series), hits give low values 0.975 | locus YER015W, strain faa2, hits give low values 0.987 | locus YER016W, strain bim1, hits give low values 0.98 | locus YER111C, strain swi4, hits give low values 0.959 | locus YER155C, strain BEM2 (second series), hits give low values 1.01 | locus YFR010W, strain ubp6, hits give low values 0.978 | locus YGL167C, strain pmr1, hits give low values 0.959 | locus YGL173C, strain kem1, hits give low values 0.97 | locus YGL227W, strain vid30, hits give low values 0.97 | locus YGL240W, strain doc1, hits give low values 0.988 | locus YGL253W, strain hxk2, hits give low values 0.966 | locus YHR013C, strain ard1, hits give low values 0.952 | locus YHR027C, strain rpn1, hits give low values 0.985 | locus YHR142W, strain chs7, hits give low values 0.994 | locus YJL092W, strain hpr5, hits give low values 0.987 | locus YJL095W, strain BCK1 (second series), hits give low values 0.993 | locus YJL115W, strain asf1, hits give low values 0.988 | locus YJL129C, strain trk1, hits give low values 0.975 | locus YJL154C, strain vps35, hits give low values 0.984 | locus YJL164C, strain tpk1, hits give low values 1 | locus YJL166W, strain qcr8, hits give low values 0.996 | locus YJL187C, strain SWE1, hits give low values 0.984 | locus YKL160W, strain elf1, hits give low values 1.01 | locus YKR026C, strain gcn3, hits give low values 0.976 | locus YKR091W, strain srl3, hits give low values 0.96 | locus YLL001W, strain dnm1, hits give low values 1.01 | locus YLL026W, hits give low values 0.993 | locus YLL041C, strain sdh2, hits give low values 0.996 | locus YLR027C, strain aat2, hits give low values 0.982 | locus YLR221C, strain rsa3, hits give low values 0.999 | locus YLR258W, strain gsy2, hits give low values 0.964 | locus YLR262C, strain YPT6 (second series), hits give low values 0.983 | locus YLR320W, strain mms22, hits give low values 0.993 | locus YLR342W, strain FKS1, hits give low values 0.963 | locus YLR357W, strain rsc2, hits give low values 1.02 | locus YLR370C, strain arc18, hits give low values 0.981 | locus YLR384C, strain iki3, hits give low values 0.97 | locus YML120C, strain ndi1, hits give low values 0.987 | locus YMR058W, strain fet3, hits give low values 0.975 | locus YMR125W, strain sto1, hits give low values 0.995 | locus YMR129W, hits give low values 0.966 | locus YMR205C, strain PFK2, hits give low values 0.957 | locus YMR231W, strain pep5, hits give low values 0.977 | locus YNL071W, strain lat1, hits give low values 0.982 | locus YNL209W, strain ssb2, hits give low values 0.988 | locus YNL248C, strain rpa49, hits give low values 1.02 | locus YNL322C, strain KRE1 (second series), hits give low values 0.969 | locus YNR049C, strain mso1, hits give low values 0.973 | locus YOR001W, strain rrp6, hits give low values 1.04 | locus YOR070C, strain gyp1, hits give low values 1.03 | locus YOR080W, strain dia2, hits give low values 0.982 | locus YOR083W, strain WHI5, hits give low values 1.01 | locus YOR106W, strain vam3, hits give low values 0.991 | locus YOR265W, strain rbl2, hits give low values 0.992 | locus YOR270C, strain vph1, hits give low values 0.856 | locus YOR290C, strain snf2, hits give low values 0.895 | locus YPL051W, strain arl3, hits give low values 0.993 | locus YPL078C, strain atp4, hits give low values 0.99 | locus YPL106C, strain sse1, hits give low values 0.985 | locus YPL240C, strain hsp82, hits give low values 0.947
